Test results reported in PubChem BioAssay (EPA / NIEHS).
The source made the active and inactive calls. Rule for the calls: active = hit-call score of the fitted dose curve at least 0.9, where 1 is the maximum; inactive = score below 0.9.

What follows are compounds tested on Alkaline Phosphatase, Placental (ALPP) gene, ALPP (gene 250) (assay: LTEA_HepaRG_ALPP: Life Technologies and Expression Analysis (LTEA) Assay for Alkaline Phosphatase, Placental (ALPP) gene using HepaRG (AID 2283468;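 for AC50: ALPP transcript by TaqMan qRT-PCR normalized to ACTB GAPDH and POLR2A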)). Conditions: mRNA level, 48 h; actives raise or lower the signal.
Method: LTEA_HepaRG is a cell based, multiplexed-readout assay that uses HepaRG, a human liver cell line, with measurements taken at 48 hours after chemical dosing on a 96-well plate.LTEA_HepaRG_ALPP is one of 102 assay component(s) measured in the LTEA HepaRG cell culture assay. It is a marker of Cell proliferation, survival, death.Data from the assay component LTEA_HepaRG_ALPP was analyzed into 1 endpoint. This assay endpoint, LTEA_HepaRG_ALPP, was analyzed with bidirectional fitting relative to DMSO as the negative control and baseline of activity. Using a type of inducible reporter, measures of mRNA induction for gain or loss-of-signal activity can be used to understand regulation of transcription factor activity. To generalize the intended target to other relatable targets, this assay endpoint is annotated to the phosphatase intended target family, where the subfamily is Cell proliferation, survival, death.
A total of 1060 chemcials from the ToxCast library were tested in eight-point concentration-response experiments. Cell culture and cytotoxicity assays were conducted at Thermo Fisher Scientific's Custom Services facility (Madison, WI). A single lot of human HepaRG cells (Thermo Fisher Scientific, Frederick, MD) was used for the cell culture experiments. 96-well format collagen type I coated plates of human HepaRG cells were prepared using established methods. Briefly, cryopreserved HepaRG cells were thawed, plated at a density of approximately 100,000 cells/well in HepaRG Thaw, Plate, and General Purpose media (HPRG770, Thermo Fisher Scientific), and incubated for 48 hours. 0.5% DMSO was selected as vehicle control to balance the requisite need of DMSO in HepaRG cultures to maintain differentiation (for example, baseline metabolism, proportions of hepatocytes vs. cholangiocytes), while enabling further hepatic receptor pathway activation (for example, PXR and CAR) in response to chemical exposure. 48 hours after plating, the culture medium was replaced with HepaRG Serum-Free Incudtion Media. Cells were exposed to each test chemical in duplicate and maintained in CO2 incubators for another 48 hours. Chemical plates were thawed to room temperature and 200x concentrations of treatment groups were prepared. 8-point conentration-reponse curves were made with the highest exposure at 100 uM, followed by half-log dilutions, all in 0.5% DMSO. Each test plate contained variouse controls, induction positive controls (1mM phenobarbital), cytotoxicity positive controls ([…] aflatoxin B1), vehicle controls (0.5% DMSO), and total lysis controls (0.5% DMSO). Cell morphology images were taken using an Essen IncuCyte FLR automated microscope, with six 96-well plates imaged in about 24 minutes. Images were captured and exported and JPEG files. Spent culture media was transfered to black-well plates for the LDH assay, and remaining media was sorted at -80 C for later use. Cells were treated with RLT buffer and frozen until shipped for gene expression analysis. Total RNA was isolated from the cell suspension in 75 uL of Buffer RLT (Qiagen, Germantown, MD 20874) by Quintiles/Expression Analysis (Durham, NC) using a custom isolation procedure. Total RNA from each plate well was transferred to a preamplification plate. Fluidigm's 96.96 Dynamic ArrayTM (Fluidigm, Amsterdam, the Netherlands) technology was used for gene expression analyses by quantitative reverse transcription polymerase chain reaction (qRT-PCR, performed by Quintiles/Expression Analysis, Durham, NC)89. Standard TaqManTM Assays (Applied Biosystems/ThermoFisher Scientific, Foster City, CA) were used to assess the expression of 93 genes selected based on their selectivity and sensitivity to important hepatic receptors known to be modulated by environmental chemicals; importance in human hepatocyte functionality; and hepatotoxicity. […]

SMILES	AC50	outcome
NC(=O)c1nc(-c2cccc(-c3cc(F)ccc3OCC(F)(F)C(F)(F)F)c2)n[nH]1	3.42 µM (active)	–
CC/C(=C(/CC)c1ccc(O)cc1)c1ccc(O)cc1	–	inactive
O=C(O)c1ccccc1C(=O)OCc1ccccc1	–	inactive
Cc1ccc2oc(CN(Cc3ccccc3)C(=O)Nc3c(F)cc(F)cc3F)c(-c3ccc(Cl)cc3)c2c1	–	inactive
Cc1cccc2ccccc12	–	inactive
CCO[Si](CCCNC(N)=O)(OCC)OCC	–	inactive
OC12N=C(c3ccccc3)SC1Cc1cc(Cl)ccc12 (stereo not given)	35.7 µM (active)	–
CN1C(=O)CC[C@H]1c1cccnc1	–	inactive
CN(C[C@@H](CC[N+]12CCC(C3CCCCC3)(CC1)CC2)c1ccc(Cl)c(Cl)c1)C(=O)c1cc(C(F)(F)F)cc(C(F)(F)F)c1	3.14 µM (active)	–
CCCCCc1ccc(N)cc1	–	inactive
CC[C@H](NC(=O)c1cc(F)ccc1NS(=O)(=O)c1cccc2cccnc12)c1ccccc1	–	inactive
CCCCOC(=O)CC(CC(=O)OCCCC)(OC(C)=O)C(=O)OCCCC	–	inactive
O=c1ccc2ccccc2o1	–	inactive
CCCCCCCC[Si](OCC)(OCC)OCC	–	inactive
CCCOC(=O)c1cc(O)c(O)c(O)c1	–	inactive
NCc1cccc(C2CCN(C(=O)c3ccc(C#Cc4ccccc4F)o3)CC2)c1	46.2 µM (active)	–
CN(C)c1ccc(C(=C2C=CC(=[N+](C)C)C=C2)c2ccc(N(C)C)cc2)cc1	3.9 µM (active)	–
c1ccc2ccccc2c1	–	inactive
COc1cccc([C@H](O)C2CCN(CCc3ccc(F)cc3)CC2)c1OC	9.92 µM (active)	–
CCN(Cc1cccnc1)C(=O)c1cccc(Cl)c1[C@]1(C)C(=O)N(Cc2ccc(OC)cc2OC)c2ccc(Cl)cc21	10.1 µM (active)	–

SMILES	AC50	outcome
O=CCCCC=O	–	inactive
CC(C)(O)c1ccc(CNC(=O)c2cccnc2Oc2ccc3nonc3c2)cc1	–	inactive
Cc1oc2c(NC(=O)c3c(Cl)cccc3Cl)cccc2c1C(C)(C)O	50 µM (active)	–
CCCCCCCCOc1ccc(C(=O)c2ccccc2)c(O)c1	–	inactive
CCCC(=O)OCCC(C)C	–	inactive
CCOC(=O)O[C@H](C)OC(=O)c1ccc2c(c1)cc(C(=O)NC1CCN(C(C)C)CC1)n2Cc1cc(-c2ccc(Cl)s2)on1	16.9 µM (active)	–
Cc1cc(F)ccc1-c1cc(N2CC[C@@H](O)[C@H]2CO)ncc1N(C)C(=O)C(C)(C)c1cc(C(F)(F)F)cc(C(F)(F)F)c1	16.5 µM (active)	–
CCN(Cc1cccc(S(=O)(=O)O)c1)c1ccc(C(=C2C=CC(=[N+](CC)Cc3cccc(S(=O)(=O)O)c3)C=C2)c2ccccc2S(=O)(=O)[O-])cc1	–	inactive
O=C(O)c1ccccc1-n1cc(C(=O)O)c(=O)c2cc(Nc3c(F)cc(F)cc3Cl)c(Cl)cc21	0.0892 µM (active)	–
Oc1ccc2ccccc2c1	–	inactive
CCCCCCCCN(C)CCCCCCCC	–	inactive
CCCCCCCCOC(=O)c1cc(O)c(O)c(O)c1	11.5 µM (active)	–
CCN(CC)C(=O)c1cc(S(=O)(=O)Cc2ccccc2)c(N2CCC(c3ccccc3)CC2)cc1N(CC)CCN(C)C	31.5 µM (active)	–
Cc1occc1C(=O)Nc1ccc(C(=O)N2CCC(F)(F)/C(=C\C(=O)N3CCC(N4CCCCC4)CC3)c3ccccc32)cc1	46.7 µM (active)	–
Cc1ccc(C(C)C)cc1	–	inactive
O=C(OCCCCCCOC(=O)c1ccccc1)c1ccccc1	–	inactive
O=C1CCC(C2CCCCC2)CC1	–	inactive
OCCO	–	inactive
Clc1ccccc1C(c1ccccc1)(c1ccccc1)n1ccnc1	9.09 µM (active)	–
CCCCCCCCCCCC[N+](C)(C)C	66.1 µM (active)	–
